Among all 5,500 compounds or so, about 2,000 (36%) were called active. Roughly 18% stayed inconclusive and do not appear here. Cut-off read from the data, not from the text of the source: active = normalized growth mostly below about 0.91 (no sharp cut-off); inconclusive = no clear call, values can overlap the other calls; inactive = mostly above about 0.92. Some of the results follow.
Assay: chemical genetic growth profiling, strain panel (AID 1159580);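 note: tested at 20 µM; growth read once vehicle control cultures reached saturation at 30 °C; 1 = growth at the plate median or of vehicle wells; lower values mean less growth of the strain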
Details: growth OD

Measured: normalized growth

Clc1ccc(Cl)cc1
inactive: S. cerevisiae deletion strains, locus YAL013W, strain DEP1, active compounds read low 1.01 | S. cerevisiae deletion strains, locus YBR021W, strain FUR4, active compounds read low 1.01 | S. cerevisiae deletion strains, locus YBR229C, strain ROT2, active compounds read low 1.01 | S. cerevisiae deletion strains, locus YCL029C, strain bik1, active compounds read low 0.994 | S. cerevisiae deletion strains, locus YDL035C, strain GPR1, active compounds read low 1.02 | S. cerevisiae deletion strains, locus YDL074C, strain BRE1, active compounds read low 1.04 | S. cerevisiae deletion strains, locus YDL101C, strain DUN1, active compounds read low 1.02 | S. cerevisiae deletion strains, locus YDL134C, strain PPH21, active compounds read low 1 | S. cerevisiae deletion strains, locus YDL185W, strain tfp1, active compounds read low 0.968 | S. cerevisiae deletion strains, locus YDL192W, strain arf1, active compounds read low 0.983 | S. cerevisiae deletion strains, locus YDR101C, strain arx1, active compounds read low 0.986 | S. cerevisiae deletion strains, locus YDR150W, strain NUM1, active compounds read low 1 | S. cerevisiae deletion strains, locus YDR162C, strain NBP2, active compounds read low 1.01 | S. cerevisiae deletion strains, locus YDR318W, strain mcm21, active compounds read low 0.99 | S. cerevisiae deletion strains, locus YDR388W, active compounds read low 0.988 | S. cerevisiae deletion strains, locus YDR502C, strain sam2, active compounds read low 0.993 | S. cerevisiae deletion strains, locus YEL061C, strain CIN8, active compounds read low 1 | S. cerevisiae deletion strains, locus YER110C, active compounds read low 0.979 | S. cerevisiae deletion strains, locus YER155C, strain BEM2, active compounds read low 1.01 | S. cerevisiae deletion strains, locus YER167W, strain BCK2, active compounds read low 1.01 | S. cerevisiae deletion strains, locus YGL078C, strain dbp3, active compounds read low 0.974 | S. cerevisiae deletion strains, locus YGL086W, strain mad1, active compounds read low 1 | S. cerevisiae deletion strains, locus YGL248W, strain PDE1, active compounds read low 1.01 | S. cerevisiae deletion strains, locus YGR078C, strain PAC10, active compounds read low 1.02 | S. cerevisiae deletion strains, locus YGR135W, strain pre9, active compounds read low 0.99 | S. cerevisiae deletion strains, locus YGR229C, strain SMI1, active compounds read low 1.02 | S. cerevisiae deletion strains, locus YGR252W, strain gcn5, active compounds read low 0.964 | S. cerevisiae deletion strains, locus YHR030C, strain SLT2, active compounds read low 1.01 | S. cerevisiae deletion strains, locus YHR079C, strain IRE1 (second series), active compounds read low 0.989 | S. cerevisiae deletion strains, locus YHR094C, strain hxt1, active compounds read low 0.987 | S. cerevisiae deletion strains, locus YHR129C, strain ARP1, active compounds read low 1.01 | S. cerevisiae deletion strains, locus YHR200W, strain rpn10, active compounds read low 0.988 | S. cerevisiae deletion strains, locus YIL066C, strain RNR3, active compounds read low 1.02 | S. cerevisiae deletion strains, locus YIL073C, strain SPO22, active compounds read low 1.01 | S. cerevisiae deletion strains, locus YIL125W, strain kgd1, active compounds read low 0.972 | S. cerevisiae deletion strains, locus YIR030C, strain dcg1, active compounds read low 0.987 | S. cerevisiae deletion strains, locus YJL095W, strain BCK1, active compounds read low 1.02 | S. cerevisiae deletion strains, locus YJL134W, strain LCB3, active compounds read low 1.01 | S. cerevisiae deletion strains, locus YJL168C, strain set2, active compounds read low 0.983 | S. cerevisiae deletion strains, locus YJL187C, strain SWE1 (second series), active compounds read low 1.01 | S. cerevisiae deletion strains, locus YJR043C, strain POL32, active compounds read low 1 | S. cerevisiae deletion strains, locus YJR075W, strain HOC1, active compounds read low 1.01 | S. cerevisiae deletion strains, locus YKL009W, strain mrt4, active compounds read low 1 | S. cerevisiae deletion strains, locus YKL068W, active compounds read low 0.984 | S. cerevisiae deletion strains, locus YKL085W, strain MDH1 (second series), active compounds read low 0.982 | S. cerevisiae deletion strains, locus YKL085W, strain MDH1, active compounds read low 0.982 | S. cerevisiae deletion strains, locus YKL190W, strain CNB1, active compounds read low 1.02 | S. cerevisiae deletion strains, locus YKR001C, strain vps1, active compounds read low 0.989 | S. cerevisiae deletion strains, locus YLR039C, strain RIC1, active compounds read low 1.04 | S. cerevisiae deletion strains, locus YLR058C, strain SHM2, active compounds read low 1.01 | S. cerevisiae deletion strains, locus YLR102C, strain apc9, active compounds read low 0.993 | S. cerevisiae deletion strains, locus YLR262C, strain YPT6, active compounds read low 1.04 | S. cerevisiae deletion strains, locus YLR268W, strain sec22, active compounds read low 0.999 | S. cerevisiae deletion strains, locus YLR330W, strain CHS5, active compounds read low 1 | S. cerevisiae deletion strains, locus YLR342W, strain FKS1 (second series), active compounds read low 0.997 | S. cerevisiae deletion strains, locus YLR371W, strain rom2, active compounds read low 0.981 | S. cerevisiae deletion strains, locus YLR418C, strain cdc73, active compounds read low 0.974 | S. cerevisiae deletion strains, locus YML016C, strain PPZ1, active compounds read low 1.01 | S. cerevisiae deletion strains, locus YML032C, strain rad52, active compounds read low 0.986 | S. cerevisiae deletion strains, locus YML124C, strain tub3, active compounds read low 0.987 | S. cerevisiae deletion strains, locus YMR078C, strain ctf18, active compounds read low 0.99 | S. cerevisiae deletion strains, locus YMR223W, strain ubp8, active compounds read low 0.984 | S. cerevisiae deletion strains, locus YMR263W, strain SAP30, active compounds read low 1.01 | S. cerevisiae deletion strains, locus YMR307W, strain GAS1, active compounds read low 1.03 | S. cerevisiae deletion strains, locus YNL067W, strain RPL9B, active compounds read low 1.02 | S. cerevisiae deletion strains, locus YNL128W, strain TEP1, active compounds read low 1.02 | S. cerevisiae deletion strains, locus YNL153C, strain GIM3, active compounds read low 1.01 | S. cerevisiae deletion strains, locus YNL233W, strain BNI4, active compounds read low 1.02 | S. cerevisiae deletion strains, locus YNL250W, strain rad50, active compounds read low 0.963 | S. cerevisiae deletion strains, locus YNL271C, strain bni1, active compounds read low 0.98 | S. cerevisiae deletion strains, locus YNL298W, strain CLA4, active compounds read low 0.98 | S. cerevisiae deletion strains, locus YNL307C, strain MCK1, active compounds read low 0.991 | S. cerevisiae deletion strains, locus YNL322C, strain KRE1, active compounds read low 1.01 | S. cerevisiae deletion strains, locus YNR052C, strain pop2, active compounds read low 0.981 | S. cerevisiae deletion strains, locus YOL006C, strain TOP1, active compounds read low 1.05 | S. cerevisiae deletion strains, locus YOL012C, strain htz1 0.71 | S. cerevisiae deletion strains, locus YOL147C, strain pex11, active compounds read low 0.992 | S. cerevisiae deletion strains, locus YOR061W, strain CKA2, active compounds read low 1.01 | S. cerevisiae deletion strains, locus YOR069W, strain VPS5, active compounds read low 1.01 | S. cerevisiae deletion strains, locus YOR136W, strain idh2, active compounds read low 0.985 | S. cerevisiae deletion strains, locus YOR144C, strain elg1, active compounds read low 0.994 | S. cerevisiae deletion strains, locus YOR184W, strain ser1, active compounds read low 0.997 | S. cerevisiae deletion strains, locus YOR316C, strain cot1, active compounds read low 0.989 | S. cerevisiae deletion strains, locus YPL055C, strain LGE1, active compounds read low 1.02 | S. cerevisiae deletion strains, locus YPL241C, strain CIN2, active compounds read low 1.01 | S. cerevisiae deletion strains, locus YPR119W, strain clb2, active compounds read low 0.988 | S. cerevisiae deletion strains, locus YPR141C, strain kar3, active compounds read low 0.975 | S. cerevisiae deletion strains, locus YPR163C, strain tif3, active compounds read low 0.991 | S. cerevisiae deletion strains, locus YPR167C, strain met16, active compounds read low 0.985 | S. cerevisiae deletion strains, strain wtn01, active compounds read low 0.987 | S. cerevisiae strains, strain wild type, active compounds read low 1.01

Source: PubChem BioAssay AID1159580 (chemical genetic matrix, 2015)
